Consider 96 compounds from the supplement of paper PMC12340641.

Molecules are shown by their SMILES. The full ranking holds about 1,000 compounds; the median of “relative growth recovery (pomalidomide 10 uM = 100%, DMSO = 0%)” is about -1.6, and the highest 2% start at about 21. This is one part of a sample in which the highest values are shown more often than they occur.

In the experiment the test system is HEK293FT dCK*-IKZF1. Nature of the experiment: relative growth recovery (pomalidomide 10 uM = 100%, DMSO = 0%); higher = more growth rescue (IKZF1 fusion degradation). The settings on record: compound concentration: 5 uM; AraC concentration: 0.3 uM; overnight pretreatment + 4 days AraC. As for the experimental part:
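Growth recovery screen of the molecular-glue-like (Specs) library. HEK293FT cells expressing a dCK*-IKZF1 fusion (primary) or dCK* alone (counter) were pretreated overnight with compound at 5 uM, then given 0.3 uM AraC for 4 days. Hoechst nuclei were counted by imaging. Primary: normalised to pomalidomide (100%) and DMSO (0%), mean of 2 replicates. Counter: normalised to no-AraC (100%) and AraC+DMSO (0%), single replicate.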
As to `CC(=O)N1CCC(Cc2cccc(Nc3nc(C)cs3)n2)CC1`, the relative growth recovery is 10.6%. Regarding `Cc1cnc(Nc2cccc(C3CCN(C(=O)c4cccnc4)CC3)n2)s1`, the relative growth recovery was -18.6%. Consider `C[C@@H](N)C(=O)N1CCC(CO)(c2cccc(Nc3ncc(-c4ccccc4)s3)n2)CC1`, for which the relative growth recovery was -18.2%. On to `CC(=O)N1CCC(c2cccc(Nc3ncc(C)s3)n2)CC1`, for which the relative growth recovery was -19%. For `Cc1csc(Nc2cccc(C3CCN(C(=O)Cn4nc(C)cc4C)CC3)n2)n1` the value was 16.9%; for `CC(=O)Nc1ccc(S(=O)(=O)Nc2ncccn2)cc1`, -3.27%. With `Cc1cnc(Nc2cccc(C3CCN(C(=O)C4(NC(=O)CC(C)(C)C)CCCCC4)CC3)n2)s1`, the relative growth recovery came out at -16.1%.

Turning to `Cn1nccc1/C=C/C(=O)N1CCCC1c1csc(Nc2ccccn2)n1` (stereo unspecified), the relative growth recovery was determined as 2.75%.

For the compound `Cc1cc(C)nc(NS(=O)(=O)c2ccc(NC(=O)c3ccc(Cl)cc3Cl)cc2)n1`, the relative growth recovery turned out to be -0.215%. For `COc1ccccc1CCC(=O)N1CCOC(c2cccc(Nc3ncc(C)s3)n2)C1` (stereo unspecified) the value was 10.8%; for `COc1ccc(NS(=O)(=O)c2ccc(N)cc2)nn1`, 3.75%.

As to `O=C(O)CN1CCN(c2cccc3c2C(=O)N(C2CCC(=O)NC2=O)C3=O)CC1` (stereo unspecified), the relative growth recovery was 0.995%. For `Cc1cc(C)nc(NS(=O)(=O)c2ccc(/N=C3/NC(=O)CS3)cc2)n1` the value was -0.9%; for `CC(=O)NC1(CC(=O)N2CCC(c3cccc(Nc4ncc(C)s4)n3)CC2)CCCCC1`, -11.7%. For `COc1ccc2[nH]c3nc(SCC(=O)Nc4cc(Cl)ccc4OC)nnc3c2c1` the value was -18.5%; for `Cc1ccc(C(=O)Nc2ccc(S(=O)(=O)Nc3cc(C)nc(C)n3)cc2)cc1`, -1.57%; for `O=C(CCn1ncc2c1CCCC2)N1CCOC(c2cccc(Nc3nccs3)n2)C1` (stereo unspecified), 14.7%. As to `Cc1ccc(Oc2ccc(N3C(=O)c4ccc(Oc5ccc(N)cc5)cc4C3=O)cc2)cc1C`, the relative growth recovery was -8.53%. For the compound `Cc1cc(OCC(=O)Nc2ccc(S(=O)(=O)Nc3ncccn3)cc2)ccc1Cl`, the relative growth recovery is -0.26%.

`Cc1cnc(NC(=O)CN2CCC(c3cccc(Nc4nc(C)c(C)s4)n3)CC2)s1`: the relative growth recovery came to 30.3%. For `O=C1CCC(N2C(=O)c3ccc(C(=O)O)cc3C2=O)C(=O)N1` (stereo unspecified) the value was -0.47%.

Regarding `Cc1csc(Nc2cccc(C3CCCN3C(=O)c3ccc4c(c3)CCCN4C)n2)n1` (stereo unspecified), the relative growth recovery worked out at 7.5%. Regarding `NCC(=O)N1CCC(c2cccc(Nc3ncc(Br)s3)n2)CC1`, the relative growth recovery is -17.1%. With `Cc1csc(Nc2cccc(C3CCCN3C(=O)CO)n2)n1` (stereo unspecified) the figure was 1.4%; with `O=C(O)CCCNc1cccc2c1C(=O)N(C1CCC(=O)NC1=O)C2=O` (stereo unspecified), 3.32%. On to `O=C(CSc1nc2cc(Cl)ccc2[nH]1)Nc1ncccn1`, for which the relative growth recovery was -1.69%. Consider `Cc1cnc(NC(=O)CN2CCC(c3cccc(Nc4ncc(C)s4)n3)CC2)s1`, for which the relative growth recovery amounted to -13.8%. For `Cc1nc(Nc2cccc(C3CCCN3C(=O)CCCN3C(=O)CNC3=O)n2)sc1C` (stereo unspecified) the value was 3.93%. With `Cc1nc(Nc2cccc(C3CCCN3C(=O)c3ccc(=O)n(C)n3)n2)sc1C` (stereo unspecified) the figure was 5.83%; with `CC(C)Cc1nc2ccccc2n1CC(=O)N1CCC(Cc2cccc(Nc3nccs3)n2)CC1`, -1.89%. Take `COc1cc(NS(=O)(=O)c2ccc(NC(=O)c3ccccc3C(=O)O)cc2)nc(OC)n1`: the relative growth recovery turned out to be -4.23%. With `Cc1csc(Nc2cccc(C3CCCN3C(=O)CC3CC(C)(C)NC(C)(C)C3)n2)n1` (stereo unspecified) the figure was -0.835%; with `Cc1cc(Cl)ccc1OCC(=O)Nc1ccc(S(=O)(=O)Nc2ncccn2)cc1`, -2.19%; with `Cc1cnc(Nc2cccc(C3CN(C(=O)CC4CCCCC4)CCO3)n2)s1` (stereo unspecified), -11.7%.

For the compound `COc1ccc(-c2csc(Nc3ccc(S(=O)(=O)Nc4cc(OC)nc(OC)n4)cc3)n2)cc1`, the relative growth recovery was -2.94%. For `Cc1cc(C)nc(NS(=O)(=O)c2ccc(NC(=S)NC(=O)/C=C/c3ccccc3)cc2)n1` the value was -1.71%; for `COc1cc(NS(=O)(=O)c2ccc(NC(=O)COc3ccc(C)cc3)cc2)nc(OC)n1`, 1.75%; for `O=C(CSc1nnc2c(n1)[nH]c1ccccc12)Nc1ccc(F)cc1`, 7.2%. As to `Cc1cnc(Nc2cccc(C3CN(C(=O)C45CC6CC(CC(C6)C4)C5)CCO3)n2)s1` (stereo unspecified), the relative growth recovery stood at -2.75%. For `CC(=O)Nc1ccc(-c2csc(Nc3cccc(C)n3)n2)cc1` the value was 0.905%. With `CCCCc1cnc(Nc2cccc(C3CCN(C(=O)[C@@H]4CCCCN4)CC3)n2)s1` the figure was -11.4%; with `Cc1cc(NS(=O)(=O)c2ccc(NC(=O)CCCOc3ccc(Cl)cc3)cc2)nc(C)n1`, -1.54%. For `CCCc1cnc(Nc2cccc(C3(CO)CCN(C(=O)C4CCCCC4)CC3)n2)s1` the value was -17%. `Cc1cc(C)c(C(=O)Nc2ccc(S(=O)(=O)Nc3cc(C)nc(C)n3)cc2)c(C)c1`: the relative growth recovery is -1.16%.

Take `O=C(C1CCCCC1)N1CCC(Cc2cccc(Nc3nccs3)n2)CC1`: the relative growth recovery was 4.47%. Turning to `CC(C)Nc1nc(NC(C)C)nc(NS(=O)(=O)c2ccc(N)cc2)n1`, the relative growth recovery was -1.87%. For `COc1ccc2[nH]c(SCC(=O)Nc3ncccn3)nc2c1` the value was 1.53%; for `Cc1cc(NS(=O)(=O)c2ccc(NC(=O)c3ccccc3C)cc2)nc(C)n1`, -1.93%; for `Cc1ccc(S(=O)(=O)Nc2ccc(S(=O)(=O)Nc3ncccn3)cc2)cc1`, -3.26%.

Consider `CC(=O)Nc1ccc(S(=O)(=O)N(C#N)c2nc(C)cc(C)n2)cc1`, for which the relative growth recovery is 4.26%.

On to `COCC(=O)N1CCCC1c1cccc(Nc2nc(C)cs2)n1` (stereo unspecified), for which the relative growth recovery came out at -7.27%. For `Cc1cnc(Nc2cccc(C3CCCN3C(=O)Cn3cnc4ccccc43)n2)s1` (stereo unspecified) the value was -19.5%; for `COc1cc(NS(=O)(=O)c2ccc(NC(=O)COc3cccc(C)c3)cc2)nc(OC)n1`, -18.6%. For the compound `COc1ccc(NC(=O)CN2CCC(c3cccc(Nc4ncc(C)s4)n3)CC2)cc1`, the relative growth recovery amounted to -11%.

Turning to `O=C(O)COCCOCCNc1cc2c(cc1F)C(=O)N(C1CCC(=O)NC1=O)C2=O` (stereo unspecified), the relative growth recovery was -7.7%. As to `Cc1ccnc(NS(=O)(=O)c2ccc(NC(=O)c3ccc(C)c(C)c3)cc2)n1`, the relative growth recovery was 1.75%. With `Cc1csc(Nc2cccc(C3CN(C(=O)Cn4nc(C)ccc4=O)CCO3)n2)n1` (stereo unspecified) the figure was 1.32%; with `CC(=O)N1CCCCC1c1csc(Nc2ccccn2)n1` (stereo unspecified), 1.36%; with `Cc1csc(Nc2cccc(C3CCN(C(=O)c4cccnc4)CC3)n2)n1`, 8.94%. For `Cc1ccnc(NS(=O)(=O)c2ccc(NC(=O)c3ccccc3C)cc2)n1` the value was -1.84%; for `COCCNC(=O)C1(c2cccc(Nc3ncc(C)s3)n2)CCN(C(=O)C2CCCCC2)CC1`, -5.38%; for `CC(C)(C)C(=O)NC1(C(=O)N2CCC(c3cccc(Nc4ncc(Cl)s4)n3)CC2)CCCCC1`, -18.6%.

As for `COCCC(=O)N1CCC(c2cccc(Nc3nc(C)c(C)s3)n2)CC1`, the relative growth recovery is 9.99%. As for `O=C1CCC(N2C(=O)c3ccc(N4CCC(C(=O)O)CC4)cc3C2=O)C(=O)N1` (stereo unspecified), the relative growth recovery was 1.72%. As to `Cc1cnc(Nc2cccc(C3CN(C(=O)C4CCCC4)CCO3)n2)s1` (stereo unspecified), the relative growth recovery is -12.3%. With `Cc1ccc(C(C)C)c(OCC(=O)Nc2ccc(S(=O)(=O)Nc3ccccn3)cc2)c1` the figure was -1.57%; with `COCC(=O)N1CCOC(c2cccc(Nc3nc(C)cs3)n2)C1` (stereo unspecified), 2.9%. For `Cc1cc(C)c(S(=O)(=O)Nc2ccc(S(=O)(=O)Nc3ncccn3)cc2)c(C)c1`, the relative growth recovery stood at 6.84%. With `Cc1cc(C)nc(NS(=O)(=O)c2ccc(NC(=O)c3oc4ccccc4c3C)cc2)n1` the figure was -2.64%. `Cc1csc(Nc2cccc(C3CCCN3C(=O)CCCc3ccc(F)cc3)n2)n1` (stereo unspecified): the relative growth recovery is 0.885%.

Turning to `Cc1cnc(Nc2cccc(C3CN(C(=O)C4CCOC4)CCO3)n2)s1` (stereo unspecified), the relative growth recovery was -8.06%. Turning to `Cc1csc(Nc2cccc(C3CN(C(=O)CCn4ncc5ccccc54)CCO3)n2)n1` (stereo unspecified), the relative growth recovery worked out at 18.8%. For the compound `Cc1ccc2[nH]c3nc(SCC(=O)Nc4ccc(F)cc4)nnc3c2c1`, the relative growth recovery was -0.35%. For the compound `COc1ccc(Cl)c2c1[nH]c1nc(SCC(=O)Nc3ccc(F)cc3)nnc12`, the relative growth recovery was -2.51%. For `Cc1ccn2cc(C(=O)N3CCCC3c3cccc(Nc4nc(C)c(C)s4)n3)nc2c1` (stereo unspecified) the value was 39.7%. As for `Cc1cc(C)nc(NS(=O)(=O)c2ccc(NC(=O)CSc3nc4c(cc3C#N)CCCCC4)cc2)n1`, the relative growth recovery is -5.67%. Consider `Cc1nc(Nc2cccc(C3CCCN3C(=O)COc3ccc(F)cc3)n2)sc1C` (stereo unspecified), for which the relative growth recovery was 14.4%. In the case of `O=C(CN1CCC(c2cccc(Nc3nccs3)n2)CC1)Nc1ccc(F)cc1`, the relative growth recovery is 9.19%. With `Cc1nc(Nc2cccc(C3CN(C(=O)CCc4c(C)n[nH]c4C)CCO3)n2)sc1C` (stereo unspecified), the relative growth recovery was found to be -0.835%. Regarding `COc1ccccc1OCC(=O)Nc1ccc(S(=O)(=O)Nc2ncccn2)cc1`, the relative growth recovery is 1.59%. For `Cc1ccc(Nc2nc(C3CCCN(C(=O)/C=C/c4csc(C)n4)C3)cs2)nc1` (stereo unspecified) the value was 31.5%; for `CCCCc1cnc(Nc2cccc(C3CCN(C(=O)C(C)(C)NC(=O)OC(C)(C)C)CC3)n2)s1`, -15.7%; for `Nc1ccc(Oc2ccc3c(c2)C(=O)N(CCO)C3=O)cc1`, 2.76%. Consider `COc1cccc(CCC(=O)N2CCOC(c3cccc(Nc4ncc(C)s4)n3)C2)c1` (stereo unspecified), for which the relative growth recovery is 15.8%. `CC(=O)Nc1ccc(-c2csc(Nc3ccccn3)n2)cc1`: the relative growth recovery stood at 2.7%. For `COc1ccc(Cl)cc1C(=O)Nc1ccc(S(=O)(=O)Nc2nccc(C)n2)cc1` the value was -1.7%. For `O=C(CCCOc1ccc(Cl)cc1)Nc1ccc(S(=O)(=O)Nc2ncccn2)cc1` the value was 0.13%; for `Cc1cc(C)nc(NS(=O)(=O)c2ccc(Nc3nc(-c4cccnc4)cs3)cc2)n1`, -1.15%; for `Cc1ccc(C)c(OCC(=O)Nc2ccc(S(=O)(=O)Nc3nc(C)cc(C)n3)cc2)c1`, -2.19%. For `COc1cc(NS(=O)(=O)c2ccc(NC(=O)c3ccccc3C)cc2)nc(OC)n1` the value was -0.335%; for `Cc1cc(C)nc(NS(=O)(=O)c2ccc(NC(=O)COc3ccc(Cl)cc3)cc2)n1`, 3.77%. As to `Cc1cnc(Nc2cccc(C3CCN(CC(=O)Nc4c(F)cccc4F)CC3)n2)s1`, the relative growth recovery was -13.4%. With `O=[N+]([O-])c1ccc(S(=O)(=O)Nc2nc3ccccc3nc2Nc2ccccc2)cc1` the figure was 8.16%; with `CCCOc1ccc(C(=O)Nc2ccc(S(=O)(=O)Nc3ncccn3)cc2)cc1`, -3.33%. With `Cc1cnc(Nc2cccc(C(C(=O)N(C)C)C3CCN(C(=O)[C@H](CC(C)C)NC(=O)OC(C)(C)C)CC3)n2)s1` (stereo partly specified) the figure was 3.71%; with `CC(=O)N1CCCC(c2csc(Nc3ccccn3)n2)C1` (stereo unspecified), -1.67%.
